# In PubChem BioAssay AID720649 (The Scripps Research Institute Molecular Screening Center, 2013):
# Some of the results follow. Active and inactive are the calls of the source. How the calls were made is not given here.
# Assay: TO-PRO-1 dye complex inhibitors on d(CAG) DNA, dose response, counter-screen, biochemical, fluorescence, late stage (AID 720649)
# Conditions: d(CAG) DNA duplex TO-PRO-1 dye displacement
compound,measurement,value
O=C1CC(=O)N(Cc2ccccc2)C(=O)N1CCCCCCN1C(=O)CC(=O)N(Cc2ccccc2)C1=O,IC50,6.7 µM (active)
